Compound activity (PubChem BioAssay)
TDP1 cell noCPT: qHTS for Inhibitors of human tyrosyl-DNA phosphodiesterase 1 (TDP1): qHTS in cells in absence of CPT; hit rate 15% among 420,000; Potency, µM (titrated, usually from 46.2 µM), inactives show at the highest dose activity change, negative = growth inhibition, usual class: inhibitors; AID 686978, 2013; DT40 Tdp1-/- hTDP1 cells, no CPT, ATP luminescence, 48 h; also: nearly all actives have a fitted effect of over 55% in size
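Growth of hTDP1-complemented DT40 Tdp1-knockout cells is measured by ATP luminescence after at least 48 hr compound exposure at 37 °C, with DMSO substituting for the 20 nM CPT used in the parallel screen.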
KB-V1 cytotox: kills drug-selected multidrug resistant KB-V1 cells | KB-V1 MDR cells viability, CellTiter-Glo, 72 h | Potency, µM (doses to about 46.1 µM), usual class: cytotoxic | hit rate 3.4% among 400,000 | AID 1347076; also: nearly all actives have a fitted effect of over 60% in size
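Potencies derive from concentration-effect curves fitted to normalized luminescence (CellTiter-Glo) of KB-V1 cells treated for 72 h at 37 degrees C in phenol-red-free DMEM containing 10% FBS.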
HT1080NT lethal: kills 2HG-producing HT-1080-NT fibrosarcoma cells | hit rate 1.6% among 360,000 | Potency, µM (doses to about 46.1 µM), for the others: at the top dose activity, negative = less viability, most hits filed as cytotoxic | AID 686970 | HT-1080-NT fibrosarcoma viability, CellTiter-Glo ATP luminescence, 48 h;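 also: NT is the 2HG producing partner of a matched IDH1 knockdown line; 0% = DMSO-treated cells and -100% = media-only wells without cells; nearly all actives have a fitted effect of over 55% in size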
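Read-out is CellTiter-Glo luminescence after 10 minutes at room temperature, following 48 hours' compound treatment of HT-1080-NT cells (750 cells/well, RPMI, 5% FBS, 37 degrees C).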
TDP1 cell CPT: growth inhibition of DT40 Tdp1-/-;hTDP1 cells with camptothecin (screen for TDP1 inhibitors); Potency, µM (titrated, usually from 46.2 µM), without a hit: top-dose activity change, negative = growth inhibition, usual class: inhibitors; chicken DT40 Tdp1-/-;hTDP1 cells + 20 nM CPT, ATP luminescence, 48 h; hit rate 12% among 420,000; also: nearly all actives have a fitted effect of over 55% in size
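Chicken DT40 Tdp1-/- cells complemented with human TDP1, 400 cells/well, exposed to compounds plus 20 nM camptothecin for at least 48 h at 37 C; viability read as ATP content by CellTiter-Glo luminescence.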
HT1080 IDH1KD tx: kills HT-1080 cells with IDH1 knockdown | HT-1080 IDH1 knockdown viability, ATP luminescence, 48 h | Potency, µM (top dose mostly 46.1 µM), inactives show at the highest dose activity, negative = toxicity, usual class: cytotoxic | hit rate 2% among 360,000;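 also: 0% = DMSO wells and -100% = cell-free medium wells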
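Viability of IDH1-knockdown HT-1080 fibrosarcoma cells was assessed by CellTiter-Glo after 48 h at 37 °C with titrated compound; concentration-effect curves were classified by fit quality and response size.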
KB-3-1 tox: kills parental KB-3-1 adenocarcinoma cells | hit rate 1.4% among 400,000 | Potency, µM (titrated, usually from 46.1 µM), most hits filed as cytotoxic | KB-3-1 viability, CellTiter-Glo ATP luminescence, 72 h; also: nearly all actives have a fitted effect of over 60% in size
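Cells are dispensed, compounds pinned in, plates held at 37 °C for 72 h, then CellTiter-Glo is added and luminescence read after 10 minutes. Cell line: parental KB-3-1 in phenol-red-free DMEM, 10% FBS.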
* hit, by the source's call; i = inactive; ? = inconclusive; / = no result given; ! = repeats disagree; [ ] = remark or other dose. Shown are actives, neighbours in structure and some others; about 19% of the full set was active somewhere. Calls follow the shape of the dose curve; as a rule, active = well fitted curve in the direction sought with a large enough effect; inconclusive = small, poorly fitted or top-dose-only effect, or another doubt; inactive = no such curve, though single readings can be large; an effect the other way counts as inactive or inconclusive. Unless noted, % is scaled to controls: 0 for no effect and ±100 for the full control effect; potency is read from the fitted curve at half-maximal effect.

SMILES	TDP1 cell noCPT	KB-V1 cytotox	HT1080NT lethal	TDP1 cell CPT	HT1080 IDH1KD tx	KB-3-1 tox
CCCCOc1ccc(CCN)cc1Cl	2.1µM*	i	-15%	2.3µM*	-6%	i
Oc1ccc2c3c1O[C@H]1c4c(c5ccccc5n4Cc4ccccc4)C[C@@]4(O)C(C2)N(CC2CC2)CC[C@]314	3.7µM*	/	/	5.2µM*	/	/
CN(CC(=O)Nc1cccc(F)c1)CC(=O)Nc1cccc(S(=O)(=O)N(C)c2ccccc2)c1	23µM*	?	-5%	23µM*	-8%	i
CC(=O)OC(C)(C)/C=C/C(=O)C(C)(O)C1[C@H](O)C[C@@]2(C)C3CC=C4C(CC[C@@H](O)C4(C)C)[C@]3(CO)C(=O)C[C@]12C (stereo partly specified)	0.01µM*	3.7µM*	0.1µM*	0.018µM*	0.033µM*	?
CN(C)CCNC(=O)c1cccn(Cc2cc(C(F)(F)F)cc(C(F)(F)F)c2)c1=O	-14%	i	-28%	-10%	-7%	i
CC(C)C[C@H](NC(=O)[C@H](Cc1ccccc1)NC(=O)CNC(=O)[C@H](CO)NC(=O)[C@@H](N)Cc1ccc(O)cc1)C(=O)N[C@H](C(=O)O)[C@H](C)O	2%[4.12 µM]	/	/	-2%[4.12 µM]	/	/
Cc1cnc(SCc2ccccn2)nc1C1CCCN(C(=O)c2ccc(-c3ccccc3F)cc2)C1 (stereo unspecified)	23µM*	/	/	?	/	/
COc1ccc(N2C(=O)CC(N3CCC(n4c(=O)[nH]c5ccccc54)CC3)C2=O)cc1 (stereo unspecified)	?	i	7%	?	-5%	i
CC(C)C[C@@H]1COc2cc(N3CCN(C)CC3)ccc2S(=O)(=O)N1	-24%	?	9%	-14%	5%	i
Cc1cc(NC(=O)CCl)on1	9.2µM*	?	?	?	?	i
O=C(c1ccco1)N1CCN(C(=O)c2ccc(COc3ccc(Cl)cc3Cl)o2)CC1	?	?	-3%	26µM*	-5%	i
CCCCn1c(O)c(C(C)=NCc2ccc3c(c2)OCO3)c(=O)[nH]c1=O	?	?	-2%	?	-1%	i
COc1ccc(CN2Cc3cc(-c4ccc(OC)cc4)ccc3-n3nncc3C2)cc1	18µM*	i	?	21µM*	?	i
CC[C@H]1CC2CN3CCc4c([nH]c5cc(OC)ccc45)[C@](C(=O)OC)(C2)[C@H]13	?	i	3%	?	-2%	i
CCOC(=O)c1ncn2c1CN(C)C(=O)c1cc(F)ccc1-2	-19%	i	0%	?	?	i
C#C[C@]1(O)CCC2C3C(CC[C@@]21C)[C@@]1(C)CC[C@@H](O)CC1=C[C@H]3O (stereo partly specified)	23µM*	i	2%	?	16%	i
CC(=O)OC1C(=O)OCC23CCC4(C)OC4C2OC2CC(OC(=O)C=CC=CC(=O)OCCC1C)C3(C)C21CO1 (stereo unspecified)	0.021µM*	0.37µM*	1.5µM*	0.15µM*	/	0.18µM*
CSc1ncc(C(=O)Nc2ccc(Cl)cc2C(=O)c2ccccc2)c(C)n1	?	i	/	?	/	i
CN(C)C/C=C(/c1ccc(Br)cc1)c1cccnc1	12µM*	i	-18%	30µM*!	-25%	i
COc1cc2c(c(OC)c1OC)-c1ccc(OC)c(=O)cc1[C@H](NC(C)=O)CC2	0.06µM*	/	/	0.094µM*	/	/
S=P(N1CCCCCC1)(N1CC1)N1CC1	4.1µM*	i	5%	3.3µM*	12%	i
CS(=O)(=O)c1ccc(C2=C(CNC(=O)c3nccs3)[C@H]3CC[C@@H](C2)N3CCOc2ccccc2)cc1	?	i	2%	-16%	-2%	i
ClCCN(CCCl)c1ccc(C2=NCCc3ccccc32)cc1	?	?	2%	23µM*	14%	i
COC[C@]12CN(C=O)C3C4C(OC)C1[C@@]3(C1CC3(O)C(OC)C(O)C4(OC(C)=O)C1C3OC(=O)c1ccccc1)[C@@H](OC)CC2O (stereo partly specified)	28%	/	/	19%	/	/
ClC(Cl)=C(c1ccc(Cl)cc1)c1ccc(Cl)cc1	-18%	i	18%	1%	14%	i
SMILES	TDP1 cell noCPT	KB-V1 cytotox	HT1080NT lethal	TDP1 cell CPT	HT1080 IDH1KD tx	KB-3-1 tox
CN1Cc2c(ccc3c2OCO3)C2C(O)Cc3cc4c(cc3C21)OCO4 (stereo unspecified)	1.9µM*	/	/	2.7µM*	/	/
CC(C)(C)NC[C@H](O)COc1cccc2[nH]c(C#N)cc12	-15%	/	/	-7%	/	/
COc1ccc(CCn2c(O)c(C=NCCCN(C)C)c(=O)[nH]c2=O)cc1OC	-9%	i	0%	5%	0%	i
COC(=O)C1=C(c2ccc(OC(F)(F)F)cc2)C[C@@H]2CC[C@H]1N2C(=O)NCc1cc(C)oc1C(F)(F)F	21µM*	?	-11%	?	?	?
CCCCCN(C)CCC(O)(P(=O)(O)O)P(=O)(O)O	-12%	/	/	4%	/	/
O=Cc1cn(Cc2ccccc2F)c2ccccc12	15µM*	i	-6%	21µM*	-17%	i
COC(=O)[C@]1(C)CC[C@@]2(C)CC[C@@]3(C)C4=CCc5c(cc(O)c(O)c5C)[C@]4(C)CC[C@@]3(C)C2C1 (stereo partly specified)	1.8µM*	/	/	4.6µM*	/	/
CN(Cc1c[nH]c2ccccc12)C1CCCCC1	1.2µM*	?	8%	0.41µM*	-1%	?
Cc1cccc(CN2CC=C(c3noc(CCC(=O)Nc4ccc(C)c(F)c4)n3)CC2)c1	13µM*	i	/	16µM*	/	i
CC(C)OP(=O)(OC(C)C)C(O)c1ccccc1F (stereo unspecified)	-2%	?	13%	20%	6%	i
CN1C(=O)COc2c(C(=O)N[C@@H]3CN4CCC3CC4)cc(Cl)cc21	-12%	/	/	6%	/	/
